Screening results as filed in PubChem BioAssay.
tim10-1 inh: growth inhibitors of tim10-1 mutant yeast | inhibition, % at 20 µM | S. cerevisiae tim10-1 ts strain growth, BacTiter-Glo, 24 h | 2.2% of 330,000 active | AID 463190;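 active means inhibition of at least 40%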;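 further: mutant grown at 25 °C; 0% = DMSO wells with yeast and 100% = wells holding no yeast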
MPTP block: permeability transition pore inhibition | 1.4% of 360,000 active | AID 602449 | isolated mouse mitochondria, Ca2+ swelling absorbance, 30 min | inhibition, % at 10 µM;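 active means inhibition of 50% or more, scaled per plate between neutral and stimulator controls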;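 further: 0% = DMSO wells given calcium and 100% = 1 mM EGTA wells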
tim23-1 inh: tim23-1 yeast growth inhibition. S. cerevisiae tim23-1 growth, BacTiter-Glo luminescence, 24 h. 1.3% of 330,000 active. inhibition, % at 20 µM. AID 463212;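 active means growth inhibition of the mutant yeast at or above 50%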;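 further: temperature-sensitive mutant grown at 25 °C; plate controls were DMSO-treated mutant yeast for no effect and medium wells lacking yeast for full effect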
TIM10 inh: inhibits growth of TIM10 yeast strain. S. cerevisiae TIM10 strain growth, BacTiter-Glo luminescence, 24 h. inhibition, % at 10 µM. 1.4% of 330,000 active;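 active means inhibition of 40% or more at the single tested concentration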;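 further: wild-type TIM10 isogenic control strain grown at permissive 25 °C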
Mdm2-MdmX inh: inhibitors of human Mdm2/MdmX interaction. O15151+Q00987. SaOS-2 split-luciferase Mdm2/MdmX complementation, luminescence. inhibition, % at 8 µM. 3% of 330,000 active. AID 485346;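 active means inhibition of at least 50% at 8 µM in the primary screen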
Target sequence (O15151 whole entry, looked up): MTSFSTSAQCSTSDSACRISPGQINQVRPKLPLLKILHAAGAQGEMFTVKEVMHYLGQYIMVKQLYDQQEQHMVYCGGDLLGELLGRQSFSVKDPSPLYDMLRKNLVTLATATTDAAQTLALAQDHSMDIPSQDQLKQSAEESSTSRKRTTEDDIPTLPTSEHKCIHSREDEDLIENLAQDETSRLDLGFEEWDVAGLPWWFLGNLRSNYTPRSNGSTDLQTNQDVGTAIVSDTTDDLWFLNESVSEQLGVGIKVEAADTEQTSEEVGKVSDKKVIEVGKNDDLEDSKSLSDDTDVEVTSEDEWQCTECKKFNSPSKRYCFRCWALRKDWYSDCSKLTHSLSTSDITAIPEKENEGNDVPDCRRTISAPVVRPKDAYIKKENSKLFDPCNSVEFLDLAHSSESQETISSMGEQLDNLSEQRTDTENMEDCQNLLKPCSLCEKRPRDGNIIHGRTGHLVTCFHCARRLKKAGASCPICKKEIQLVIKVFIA
Target sequence (Q00987 whole entry, looked up): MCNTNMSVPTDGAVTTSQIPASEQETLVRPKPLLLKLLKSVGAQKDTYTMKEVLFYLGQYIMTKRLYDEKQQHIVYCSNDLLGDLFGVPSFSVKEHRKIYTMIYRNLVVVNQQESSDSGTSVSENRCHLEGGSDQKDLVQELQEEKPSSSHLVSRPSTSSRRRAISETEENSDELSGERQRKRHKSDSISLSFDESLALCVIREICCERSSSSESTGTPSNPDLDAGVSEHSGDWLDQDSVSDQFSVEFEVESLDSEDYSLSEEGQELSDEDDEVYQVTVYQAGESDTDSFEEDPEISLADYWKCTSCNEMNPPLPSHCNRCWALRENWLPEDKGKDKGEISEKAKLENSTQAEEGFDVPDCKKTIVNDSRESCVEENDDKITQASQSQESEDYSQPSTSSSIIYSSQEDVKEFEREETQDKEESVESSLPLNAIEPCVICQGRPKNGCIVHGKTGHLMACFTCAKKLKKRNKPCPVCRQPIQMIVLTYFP
tim10-1 confirm: confirmation of tim10-1 mutant yeast growth inhibitors | shares compounds with tim10-1 inh | S. cerevisiae tim10-1 ts strain growth, BacTiter-Glo, 24 h | inhibition, % at 20 µM | 56% of 7,400 active;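 active means inhibition of yeast growth at or above a set limit in either of two repeat tests at 20 µM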;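 further: tim10-1 mutant grown at permissive 25 °C to find synthetic lethal compounds; 0% = DMSO yeast wells and 100% = medium wells without yeast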
tim10 confirm: TIM10 yeast growth inhibition, confirmed. shares compounds with TIM10 inh. S. cerevisiae tim10 strain growth, BacTiter-Glo luminescence, 24 h. inhibition, % at 10 µM. 63% of 4,600 active. AID 463215;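 active means inhibition of yeast growth at or above a set limit in either of two replicates at 10 µM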;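 further: this counterscreen used the strain with wild-type TIM10; 0% = yeast with DMSO and 100% = medium wells lacking yeast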
tim23-1 confirm: confirmation of tim23-1 mutant yeast growth inhibitors; S. cerevisiae tim23-1 growth, BacTiter-Glo luminescence, 24 h; 83% of 4,400 active; shares compounds with tim23-1 inh; inhibition, % at 20 µM;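 active means inhibition above about 39% in either of two replicate wells at 20 µM, limit read from the data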;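 further: temperature-sensitive tim23-1 mutant grown at 25 °C; 0% = DMSO wells with yeast and 100% = medium wells without yeast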
* = called active by the depositor. Most compounds without a hit are left out; they make up all but 6.3% or so of the library.

For O=C(Nc1nc2c(ccc3ccccc32)s1)c1ccco1 the results were tim10-1 inh 51.0*, MPTP block 1.6, tim23-1 inh 57.0*, TIM10 inh 66.2*, Mdm2-MdmX inh -96.1, tim10-1 confirm 52.0*, tim10 confirm 61.5* and tim23-1 confirm 75.3*.
Screening Oc1c(Br)cc(C2N=C(c3ccccc3)NO2)cc1Br (stereo unspecified) returned tim10-1 inh 43.7*, MPTP block 1.8, tim23-1 inh 67.2*, TIM10 inh 33.4, Mdm2-MdmX inh -47.7, tim10-1 confirm 57.6* and tim23-1 confirm 68.4*.
For Cc1ccccc1OCCN1C(=O)C(=O)c2cccc(C)c21 the results were tim10-1 inh 44.9*, MPTP block -2.9, tim23-1 inh 60.3*, TIM10 inh 22.8, Mdm2-MdmX inh 26.2, tim10-1 confirm 25.5 and tim23-1 confirm 33.2.
For CC1CCN(S(=O)(=O)c2ccc(Cl)cc2)CC1 the results were tim10-1 inh 40.2*, MPTP block -1.9, tim23-1 inh 54.5*, TIM10 inh 42.4*, Mdm2-MdmX inh 11.7, tim10-1 confirm 35.8*, tim10 confirm 16.1 and tim23-1 confirm 40.2*.
O=C(NC(=S)Nc1ccccc1N1CCOCC1)c1ccccc1F was read as tim10-1 inh 51.8*, MPTP block 1.0, tim23-1 inh 57.2*, TIM10 inh 38.9, Mdm2-MdmX inh 37.5, tim10-1 confirm 43.5* and tim23-1 confirm 55.2*.
Screening CN(C)c1ncnc2c1ncn2[C@H]1CN(CCN2CCOCC2)C[C@@H](CO)O1 returned MPTP block 0.2.
Screening CCOC(=O)C1=C[C@@H](C2CCCC2)N(S(=O)(=O)c2ccc([N+](=O)[O-])cc2)[C@H]1c1ccccc1 returned MPTP block 2.0.
C=CCNC(=O)/C(C#N)=C/c1c(C)nn(-c2ccccc2)c1Cl was read as tim10-1 inh 70.7*, MPTP block -0.8, tim23-1 inh 72.0*, TIM10 inh 66.7*, Mdm2-MdmX inh 13.1, tim10-1 confirm 76.2*, tim10 confirm 65.2* and tim23-1 confirm 72.3*.
CC(C)OC(=O)n1c(=S)oc2ccccc21 was read as tim10-1 inh 53.3*, MPTP block 0.4, tim23-1 inh 76.3*, TIM10 inh 47.0*, Mdm2-MdmX inh -0.2, tim10-1 confirm 36.8*, tim10 confirm 26.0 and tim23-1 confirm 67.3*.
Screening CC1(C)CC(=O)C2=C(C1)Oc1nc3ccccc3cc1C2C(C#N)C#N (stereo unspecified) returned tim10-1 inh 61.0*, MPTP block -2.6, tim23-1 inh 63.4*, TIM10 inh 53.6*, Mdm2-MdmX inh 47.5, tim10-1 confirm 58.9*, tim10 confirm 63.5* and tim23-1 confirm 67.9*.
`O=C(CC[C@H]1O[C@@H](n2cnc3c(NC(=O)c4ccccc4)ncnc32)[C@H](O)[C@@H]1O)NCc1nc2ccccc2[nH]1` gave MPTP block -2.1.
For COc1ccccc1NC(=O)c1[nH]c(C)c(C(C)=O)c1C the results were tim10-1 inh -9.4, MPTP block -1.7, tim23-1 inh 14.4, TIM10 inh -5.9 and Mdm2-MdmX inh 19.4.
N/C(=N\OC(=O)CCC1CCCC1)c1ccc(Cl)cc1 was read as tim10-1 inh 61.4*, MPTP block 1.0, tim23-1 inh 58.9*, TIM10 inh 79.0*, Mdm2-MdmX inh 15.8, tim10-1 confirm 61.2*, tim10 confirm 73.0* and tim23-1 confirm 65.0*.
Screening O=C(Nc1ccc(F)cc1)C(c1cccc(F)c1)N1CCN(c2cccc(C(F)(F)F)n2)CC1 (stereo unspecified) returned MPTP block 9.7.
`O=C(NC(=S)Nc1cccc(F)c1)c1cccc([N+](=O)[O-])c1` gave tim10-1 inh 48.8*, MPTP block 1.3, tim23-1 inh 54.2*, TIM10 inh 6.2, Mdm2-MdmX inh 18.3, tim10-1 confirm 3.1 and tim23-1 confirm 51.6*.
Screening O=c1cc(O)cc2n1CCC2 returned MPTP block -1.2.
For CCCNC(=O)c1ccc2c(c1)C1C3CCC(C3)C1C(c1ccccc1)N2 (stereo unspecified) the results were tim10-1 inh 46.9*, MPTP block -2.4, tim23-1 inh 53.2*, TIM10 inh 37.3, Mdm2-MdmX inh 24.9, tim10-1 confirm 44.2* and tim23-1 confirm 57.5*.
`COc1cccc(C(=O)CN(C(=O)c2ccc(Cl)c(Cl)c2)N2C(=O)C3CCCCC3C2=O)c1` (stereo unspecified) gave tim10-1 inh 33.6, MPTP block 18.2, tim23-1 inh 34.9, TIM10 inh 36.8 and Mdm2-MdmX inh 16.1.
Screening Cc1ccc(-c2cc([C@H]3[C@H]4C=CC[C@@H](C)[C@@H]4C(=O)N3Cc3ccccc3)ccc2F)cc1 returned tim10-1 inh 18.2, MPTP block 0.7, tim23-1 inh -5.0, TIM10 inh -8.6 and Mdm2-MdmX inh 0.7.
Cc1ccc(S(=O)(=O)N2[C@H](CC(=O)c3cccs3)OC[C@@H]2C(C)C)cc1 was read as MPTP block -1.1.
Screening NC(=O)SCC(=O)Nc1ccc(Cl)c(Cl)c1 returned tim10-1 inh 70.9*, MPTP block -0.5, tim23-1 inh 79.8*, TIM10 inh -26.8, Mdm2-MdmX inh -1.0, tim10-1 confirm 31.0* and tim23-1 confirm 76.3*.
For O=C(OCc1ccccc1C(F)(F)F)c1ccc(Br)c(S(=O)(=O)N2CCOCC2)c1 the results were MPTP block 0.6.
`CCCc1nc(SCC(=O)N2CCCc3ccccc32)c2c(=O)n(C)c(=O)n(C)c2n1` gave tim10-1 inh 19.0, MPTP block -0.1, tim23-1 inh 32.1, TIM10 inh -12.0 and Mdm2-MdmX inh 42.9.
Screening O=C(CCl)Nc1sccc1C(=O)c1ccccc1 returned tim10-1 inh 53.7*, MPTP block -0.1, tim23-1 inh 59.9*, TIM10 inh 47.5*, Mdm2-MdmX inh 34.0, tim10-1 confirm 54.7*, tim10 confirm 51.9* and tim23-1 confirm 49.9*.
CCC(=O)NC(=S)NNC(=O)c1ccccc1[N+](=O)[O-] was read as tim10-1 inh 45.4*, MPTP block -2.5, tim23-1 inh 56.5*, TIM10 inh 53.1*, Mdm2-MdmX inh 9.5, tim10-1 confirm 76.4*, tim10 confirm 60.2* and tim23-1 confirm 64.1*.
`CCNc1ccc(S(=O)(=O)NCCN(C)C)cc1[N+](=O)[O-]` gave tim10-1 inh -0.4, MPTP block 1.7, tim23-1 inh 0.6, TIM10 inh 1.5 and Mdm2-MdmX inh 25.2.
